Results reported in PubChem BioAssay AID1159580 (chemical genetic matrix, 2015).
Hit rate of the full screen: of about 5,500 compounds, about 2,000 (36%) were called active. Inconclusive results (about 18%) are left out. No stated cut-off is given here; in the data, active means normalized growth mostly below about 0.91 (no sharp cut-off); inconclusive means no clear call, values can overlap the other calls; inactive means mostly above about 0.92. The list shows a part of the results.

Experiment: chemical genetic growth profiling, strain panel (AID 1159580);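 further: tested at 20 µM; growth read once vehicle control cultures reached saturation at 30 °C; 1 = growth at the plate median or of vehicle wells; lower values mean less growth of the strain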
Details: growth OD
[1] = S. cerevisiae deletion strains, locus YDR150W, strain NUM1, hits give low values
[2] = S. cerevisiae deletion strains, locus YMR307W, strain GAS1, hits give low values
[3] = S. cerevisiae deletion strains, locus YNL153C, strain GIM3, hits give low values
[4] = S. cerevisiae deletion strains, locus YNL322C, strain KRE1, hits give low values
[5] = S. cerevisiae deletion strains, locus YPL055C, strain LGE1, hits give low values

Measured: normalized growth

C[C@H]1OC[C@@H](C[N+](C)(C)C)O1
inactive: S. cerevisiae deletion strains, locus YAL040C, strain CLN3, hits give low values 1.01 | S. cerevisiae deletion strains, locus YCL061C, strain MRC1 (second series), hits give low values 1.01 | [1] 1 | S. cerevisiae deletion strains, locus YDR363W, strain ESC2, hits give low values 1.02 | S. cerevisiae deletion strains, locus YER002W, strain NOP16, hits give low values 1.04 | [2] 1 | [3] 1.02 | S. cerevisiae deletion strains, locus YNL175C, strain NOP13, hits give low values 1.02 | S. cerevisiae deletion strains, locus YNL197C, strain WHI3, hits give low values 1 | S. cerevisiae deletion strains, locus YNL224C, strain SQS1, hits give low values 1.02 | [4] 1.02 | S. cerevisiae deletion strains, locus YOR083W, strain WHI5 (second series), hits give low values 1.03 | [5] 1.05

CCc1cccc(C)c1N(C(=O)CCl)C(C)COC (centres undefined)
inactive: S. cerevisiae deletion strains, locus YAL013W, strain DEP1, hits give low values 1.01 | S. cerevisiae deletion strains, locus YBR021W, strain FUR4, hits give low values 0.996 | S. cerevisiae deletion strains, locus YBR229C, strain ROT2, hits give low values 1 | S. cerevisiae deletion strains, locus YCL029C, strain bik1, hits give low values 1.02 | S. cerevisiae deletion strains, locus YDL035C, strain GPR1, hits give low values 1.02 | S. cerevisiae deletion strains, locus YDL074C, strain BRE1, hits give low values 1.02 | S. cerevisiae deletion strains, locus YDL101C, strain DUN1, hits give low values 1.02 | S. cerevisiae deletion strains, locus YDL134C, strain PPH21, hits give low values 1.01 | S. cerevisiae deletion strains, locus YDL185W, strain tfp1, hits give low values 1.02 | S. cerevisiae deletion strains, locus YDL192W, strain arf1, hits give low values 1.02 | S. cerevisiae deletion strains, locus YDR101C, strain arx1, hits give low values 1.01 | [1] 1.01 | S. cerevisiae deletion strains, locus YDR162C, strain NBP2, hits give low values 1.01 | S. cerevisiae deletion strains, locus YDR318W, strain mcm21, hits give low values 1.01 | S. cerevisiae deletion strains, locus YDR388W, hits give low values 1.01 | S. cerevisiae deletion strains, locus YDR502C, strain sam2, hits give low values 1.02 | S. cerevisiae deletion strains, locus YEL061C, strain CIN8, hits give low values 1.01 | S. cerevisiae deletion strains, locus YER110C, hits give low values 1.02 | S. cerevisiae deletion strains, locus YER155C, strain BEM2, hits give low values 1.01 | S. cerevisiae deletion strains, locus YER167W, strain BCK2, hits give low values 1.02 | S. cerevisiae deletion strains, locus YGL078C, strain dbp3, hits give low values 1.01 | S. cerevisiae deletion strains, locus YGL086W, strain mad1, hits give low values 1.01 | S. cerevisiae deletion strains, locus YGL248W, strain PDE1, hits give low values 1.01 | S. cerevisiae deletion strains, locus YGR078C, strain PAC10, hits give low values 1.02 | S. cerevisiae deletion strains, locus YGR135W, strain pre9, hits give low values 1.01 | S. cerevisiae deletion strains, locus YGR229C, strain SMI1, hits give low values 1.03 | S. cerevisiae deletion strains, locus YGR252W, strain gcn5, hits give low values 1.01 | S. cerevisiae deletion strains, locus YHR030C, strain SLT2, hits give low values 1.01 | S. cerevisiae deletion strains, locus YHR079C, strain IRE1 (second series), hits give low values 1.02 | S. cerevisiae deletion strains, locus YHR094C, strain hxt1, hits give low values 1.02 | S. cerevisiae deletion strains, locus YHR129C, strain ARP1, hits give low values 1.01 | S. cerevisiae deletion strains, locus YHR200W, strain rpn10, hits give low values 1.02 | S. cerevisiae deletion strains, locus YIL066C, strain RNR3, hits give low values 1.02 | S. cerevisiae deletion strains, locus YIL073C, strain SPO22, hits give low values 1.05 | S. cerevisiae deletion strains, locus YIL125W, strain kgd1, hits give low values 1.02 | S. cerevisiae deletion strains, locus YIR030C, strain dcg1, hits give low values 1.02 | S. cerevisiae deletion strains, locus YJL095W, strain BCK1, hits give low values 0.991 | S. cerevisiae deletion strains, locus YJL134W, strain LCB3, hits give low values 1.02 | S. cerevisiae deletion strains, locus YJL168C, strain set2, hits give low values 1.01 | S. cerevisiae deletion strains, locus YJL187C, strain SWE1 (second series), hits give low values 1.01 | S. cerevisiae deletion strains, locus YJR043C, strain POL32, hits give low values 1.02 | S. cerevisiae deletion strains, locus YJR075W, strain HOC1, hits give low values 1.01 | S. cerevisiae deletion strains, locus YKL009W, strain mrt4, hits give low values 1.03 | S. cerevisiae deletion strains, locus YKL068W, hits give low values 1.01 | S. cerevisiae deletion strains, locus YKL085W, strain MDH1 (second series), hits give low values 1.02 | S. cerevisiae deletion strains, locus YKL085W, strain MDH1, hits give low values 1.02 | S. cerevisiae deletion strains, locus YKL190W, strain CNB1, hits give low values 1.02 | S. cerevisiae deletion strains, locus YKR001C, strain vps1, hits give low values 1.03 | S. cerevisiae deletion strains, locus YLR039C, strain RIC1, hits give low values 0.993 | S. cerevisiae deletion strains, locus YLR058C, strain SHM2, hits give low values 1.01 | S. cerevisiae deletion strains, locus YLR102C, strain apc9, hits give low values 1.02 | S. cerevisiae deletion strains, locus YLR262C, strain YPT6, hits give low values 1.03 | S. cerevisiae deletion strains, locus YLR268W, strain sec22, hits give low values 1.01 | S. cerevisiae deletion strains, locus YLR330W, strain CHS5, hits give low values 1.01 | S. cerevisiae deletion strains, locus YLR342W, strain FKS1 (second series), hits give low values 1.04 | S. cerevisiae deletion strains, locus YLR371W, strain rom2, hits give low values 1.02 | S. cerevisiae deletion strains, locus YLR418C, strain cdc73, hits give low values 1.01 | S. cerevisiae deletion strains, locus YML016C, strain PPZ1, hits give low values 1.01 | S. cerevisiae deletion strains, locus YML032C, strain rad52, hits give low values 0.992 | S. cerevisiae deletion strains, locus YML124C, strain tub3, hits give low values 1.02 | S. cerevisiae deletion strains, locus YMR078C, strain ctf18, hits give low values 1.02 | S. cerevisiae deletion strains, locus YMR223W, strain ubp8, hits give low values 1.02 | S. cerevisiae deletion strains, locus YMR263W, strain SAP30, hits give low values 1 | [2] 1 | S. cerevisiae deletion strains, locus YNL067W, strain RPL9B, hits give low values 1.01 | S. cerevisiae deletion strains, locus YNL128W, strain TEP1, hits give low values 1.01 | [3] 1.01 | S. cerevisiae deletion strains, locus YNL233W, strain BNI4, hits give low values 1.01 | S. cerevisiae deletion strains, locus YNL250W, strain rad50, hits give low values 1.01 | S. cerevisiae deletion strains, locus YNL271C, strain bni1, hits give low values 1.03 | S. cerevisiae deletion strains, locus YNL298W, strain CLA4, hits give low values 1.02 | S. cerevisiae deletion strains, locus YNL307C, strain MCK1, hits give low values 1.02 | [4] 1.01 | S. cerevisiae deletion strains, locus YNR052C, strain pop2, hits give low values 1.02 | S. cerevisiae deletion strains, locus YOL006C, strain TOP1, hits give low values 1.03 | S. cerevisiae deletion strains, locus YOL012C, strain htz1 0.819 | S. cerevisiae deletion strains, locus YOL147C, strain pex11, hits give low values 1.02 | S. cerevisiae deletion strains, locus YOR061W, strain CKA2, hits give low values 1.01 | S. cerevisiae deletion strains, locus YOR069W, strain VPS5, hits give low values 1.01 | S. cerevisiae deletion strains, locus YOR136W, strain idh2, hits give low values 1.01 | S. cerevisiae deletion strains, locus YOR144C, strain elg1, hits give low values 1.02 | S. cerevisiae deletion strains, locus YOR184W, strain ser1, hits give low values 1.03 | S. cerevisiae deletion strains, locus YOR316C, strain cot1, hits give low values 1.02 | [5] 1.03 | S. cerevisiae deletion strains, locus YPL241C, strain CIN2, hits give low values 1.02 | S. cerevisiae deletion strains, locus YPR119W, strain clb2, hits give low values 1.01 | S. cerevisiae deletion strains, locus YPR141C, strain kar3, hits give low values 1.02 | S. cerevisiae deletion strains, locus YPR163C, strain tif3, hits give low values 1.02 | S. cerevisiae deletion strains, locus YPR167C, strain met16, hits give low values 1.02 | S. cerevisiae deletion strains, strain wtn01, hits give low values 1.02 | S. cerevisiae strains, strain wild type, hits give low values 1
